Molecules are shown by their SMILES. Records with an inconclusive call do not appear. Unmarked numbers belong to inactive results. Calls come from the whole dose curve; as a rule, active = well fitted inhibition curve with a large enough effect in the signal ratio in the repeat runs (not every such curve was filed as active); inconclusive = weak or mixed curves; inactive = flat fitted curve, though single readings scatter; the % refers to the signal ratio.
% is set by controls: 0 for no effect and ±100 for the full control effect.

Sequence of Progesterone receptor (Homo sapiens) (P06401 whole entry, looked up): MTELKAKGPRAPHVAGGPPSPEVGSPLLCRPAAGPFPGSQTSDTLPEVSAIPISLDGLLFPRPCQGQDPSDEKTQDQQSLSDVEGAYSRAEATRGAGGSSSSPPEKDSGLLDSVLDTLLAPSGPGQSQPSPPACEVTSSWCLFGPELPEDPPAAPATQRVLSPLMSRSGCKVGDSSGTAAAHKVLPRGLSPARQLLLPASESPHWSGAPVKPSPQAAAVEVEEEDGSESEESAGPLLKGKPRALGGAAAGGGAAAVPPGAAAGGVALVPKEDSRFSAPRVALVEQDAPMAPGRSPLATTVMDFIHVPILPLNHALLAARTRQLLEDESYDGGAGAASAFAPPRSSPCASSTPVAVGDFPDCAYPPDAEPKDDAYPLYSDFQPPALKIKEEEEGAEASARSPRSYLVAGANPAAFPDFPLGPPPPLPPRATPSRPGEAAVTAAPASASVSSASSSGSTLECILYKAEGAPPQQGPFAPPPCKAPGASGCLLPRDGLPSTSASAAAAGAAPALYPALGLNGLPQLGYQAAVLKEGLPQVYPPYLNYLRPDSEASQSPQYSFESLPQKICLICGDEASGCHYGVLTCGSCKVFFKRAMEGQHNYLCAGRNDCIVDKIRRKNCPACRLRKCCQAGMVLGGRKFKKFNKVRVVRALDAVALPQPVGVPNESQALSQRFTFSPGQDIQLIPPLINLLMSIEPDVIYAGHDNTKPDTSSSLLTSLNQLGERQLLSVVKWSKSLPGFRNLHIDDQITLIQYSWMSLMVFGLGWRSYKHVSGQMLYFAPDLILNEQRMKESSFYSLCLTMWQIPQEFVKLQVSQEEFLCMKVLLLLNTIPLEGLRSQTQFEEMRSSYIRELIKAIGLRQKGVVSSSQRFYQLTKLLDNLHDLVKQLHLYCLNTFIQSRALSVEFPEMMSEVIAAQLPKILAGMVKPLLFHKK

In the assay the target is Progesterone receptor (Homo sapiens) (UniProt P06401). Description: qHTS assay to identify small molecule antagonists of the progesterone receptor (PR) signaling pathway (AID 1346795). The settings on record: PR-UAS-bla HEK293T, beta-lactamase FRET ratio, 16 h; series mostly up to 92.4 µM; activity change, negative = inhibition: at the top concentration. The source says:
National Center for Advancing Translational Sciences [NCATS]
NIH Chemical Genomics Center [NCGC]
U.S. Environmental Protection Agency [EPA]
National Institutes of Environmental Health Sciences [NIEHS]
National Toxicology Program [NTP]
U.S. Food and Drug Administration [FDA]
Progesterone receptor (PR), a nuclear hormone receptor, plays an important role in development, metabolic homeostasis and reproduction. […] Endocrine disrupting chemicals (EDCs) and their interactions with steroid hormone receptors like PR causes disruption of normal endocrine function. To identify the compounds that inhibit PR signaling, a PR-UAS-bla GripTite cell line i.e. PR-UAS-bla HEK293T (Invitrogen, Carlsbad, CA, USA) containing a beta-lactamase reporter gene under the control of an Upstream Activator Sequence (UAS) was used to screen Tox21 10K compound library.
Tox21 Assay Protocol Summary:
PR-UAS-bla HEK293T cells were dispensed at 3,000 cells/4 uL of assay medium containing 2% charcoal stripped FBS per well into black wall/clear-bottom 1536-well plates using a Multidrop Combi (ThermoFisher Scientific, Waltham, MA) dispenser. After the assay plates were incubated at a 37C and 5% CO2 for 6 hr, 23 nL of compounds dissolved in DMSO, positive controls or DMSO only was transferred to the assay plate by a Pintool station (Kalypsys, San Diego, CA), followed by addition of 1 uL (1nM as final concentration) of Promegestone (R5020) in assay medium using a BioRAPTR FRD (Flying Reagent Dispenser, Aurora Discovery, San Diego, CA). The plates were incubated at 37C and 5% CO2 for 16 hr. Then 1 uL of LiveBLAzer B/G FRET substrate was added using a FRD. After the plates were incubated at room temperature for 2 hours, fluorescence intensity was measured by an Envision plate reader (PerkinElmer, Shelton, CT).
For orientation: qHTS replaces the single test concentration by a dilution series.
As for `CC(C)(CCC(=O)O)C(=O)O`, the “activity change, negative = inhibition” value is 9%.

For the molecule `CCC1C(=O)OCC1Cc1cncn1C` (stereo not given), the “activity change, negative = inhibition” value is -0.181% [at 42.5 µM].

Take `O=S(=O)(O)c1cccc2c(S(=O)(=O)O)cccc12`: the “activity change, negative = inhibition” value is 12.3%.

`O=[N+]([O-])c1cncn1CCN1CCOCC1`: the “activity change, negative = inhibition” value is 14.5% [at 42.5 µM].

Regarding `CC(C)(N)C#N`, the “activity change, negative = inhibition” value is 1.55%.

For `O=S(=O)(O)c1cccc(S(=O)(=O)O)c1`, the “activity change, negative = inhibition” value is 0.948%.

For `CCOC(=O)OC(C)OC1=C(C(=O)Nc2ccccn2)N(C)S(=O)(=O)c2ccccc21` (stereo not given), the “activity change, negative = inhibition” value is 0.382% [at 42.5 µM].

Turning to `CC(CO)(CO)[N+](=O)[O-]`, the “activity change, negative = inhibition” value was 3.3%.

On to `CC1=NN(c2cccc(S(=O)(=O)O)c2)C(=O)C1`, for which the “activity change, negative = inhibition” value was 0.473%.

Turning to `NC(CCC(=O)O)C(=O)O` (stereo not given), the “activity change, negative = inhibition” value was 0.676%.

On to `CC(C)[C@H]1CC[C@@H](C)CC1=O`, for which the “activity change, negative = inhibition” value was 12.1%.

Take `COc1cc(-c2ccc(=O)[nH]n2)ccc1OC(F)F`: the “activity change, negative = inhibition” value is -16.6% [at 42.5 µM].

Consider `Cc1nc2ccc(CN(C)c3ccc(C(=O)N[C@@H](CCC(=O)O)C(=O)O)s3)cc2c(=O)[nH]1`, for which the “activity change, negative = inhibition” value is -10.5% [at 42.5 µM].

For `COc1ccnc(CS(=O)c2nc3cc(OC(F)F)ccc3[nH]2)c1OC` (stereo not given), the “activity change, negative = inhibition” value is -10.4%.

On to `CCCCN(CCC(=O)OCC)C(C)=O`, for which the “activity change, negative = inhibition” value was 6.73%.

Regarding `CCOC(=O)c1cnc2c(cnn2CC)c1NN=C(C)C`, the “activity change, negative = inhibition” value is 2.42% [at 42.5 µM].

On to `[Ca+2]`, for which the “activity change, negative = inhibition” value was 0.538%.

`Cc1onc(-c2c(Cl)cccc2Cl)c1C(=O)Cl`: the “activity change, negative = inhibition” value is 0.979% [at 42.5 µM].

With `Cc1ccc(-c2ncc(Cl)cc2-c2ccc(S(C)(=O)=O)cc2)cn1`, the “activity change, negative = inhibition” value is -5.5% [at 42.5 µM].

On to `O=C(O)CNC(=O)c1ccc(CO)o1`, for which the “activity change, negative = inhibition” value is -0.0365%.

For the molecule `NC(=O)N1c2ccccc2CC(=O)c2ccccc21`, the “activity change, negative = inhibition” value is -2.02% [at 42.5 µM].

As to `O=C1CCCCCCCCCCCCCCO1`, the “activity change, negative = inhibition” value was 2.32%.

Regarding `C=COCC1CCC(COC=C)CC1` (stereo not given), the “activity change, negative = inhibition” value was -1.38%.

`C1CCC2(CCCCO2)OC1`: the “activity change, negative = inhibition” value was 12%.

On to `N[C@@H](CCC(=O)O)C(=O)O`, for which the “activity change, negative = inhibition” value is 8.01%.

In the case of `CCC(C(=O)NC(=O)NC(C)=O)c1ccccc1` (stereo not given), the “activity change, negative = inhibition” value was 4.88% [at 42.5 µM].

With `CCCC[N+](C)(CCCC)CCCC`, the “activity change, negative = inhibition” value was 14.7%.

As to `C=CCCCCCCCCC(=O)OCC`, the “activity change, negative = inhibition” value is -3.45%.

With `C[C@@H]1CCC[C@H](C)N1`, the “activity change, negative = inhibition” value is 3.21% [at 42.5 µM].

In the case of `CCOCC(C)O` (stereo not given), the “activity change, negative = inhibition” value was 0.124%.

Consider `CCCO[Si](OCCC)(OCCC)OCCC`, for which the “activity change, negative = inhibition” value was -0.186%.

Consider `CCC(C)(CCCC(C)C)OC(C)=O` (stereo not given), for which the “activity change, negative = inhibition” value was 8.55%.

As to `CC(=O)C1CCCCC1=O` (stereo not given), the “activity change, negative = inhibition” value was -1.16%.

Turning to `CC(C)(C)c1ccc(-c2ccc(C(C)(C)C)cc2)cc1`, the “activity change, negative = inhibition” value was 1.72%.

Regarding `CCCCOCCOC(=O)COc1cc(Cl)c(Cl)cc1Cl`, the “activity change, negative = inhibition” value is 7.12%.

On to `COCCOCC(OC)OC`, for which the “activity change, negative = inhibition” value was 3.6% [at 42.5 µM].

In the case of `CN1[C@@H]2CC[C@H]1CC(OC(=O)C(O)c1ccccc1)C2` (stereo not given in full), the “activity change, negative = inhibition” value is 10.4% [at 42.5 µM].

For the molecule `CCOC(=O)COc1cc(-n2ncc(C(F)(F)F)c(C)c2=O)c(F)cc1Cl`, the “activity change, negative = inhibition” value is 7.71%.

Take `Cc1cc(C)c(N=Nc2c(O)c(S(=O)(=O)O)cc3cc(S(=O)(=O)O)ccc23)cc1C`: the activity change, negative = inhibition is 2.15% [at 8.39 µM].

Consider `CCCCCC(C)N` (stereo not given), for which the “activity change, negative = inhibition” value was -0.263% [at 42.5 µM].

For the origin of these results see PubChem BioAssay (Tox21).
